Screen size: about 5,500 compounds; about 2,000 (36%) were called active. Roughly 18% stayed inconclusive and do not appear here. No stated cut-off is given here; in the data, active means normalized growth mostly below about 0.91 (no sharp cut-off); inconclusive means no clear call, values can overlap the other calls; inactive means mostly above about 0.92. The list shows a part of the results.
Experiment: chemical genetic growth profiling, strain panel (AID 1159580);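 further: tested at 20 µM; growth read once vehicle control cultures reached saturation at 30 °C; 1 = growth at the plate median or of vehicle wells; lower values mean less growth of the strain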
Settings: S. cerevisiae deletion strains, growth OD

Measured: normalized growth

Cc1nc([N+](=O)[O-])cn1CC(=O)c1ccc(Cl)cc1
active: locus YGR092W, strain DBF2, active compounds read low 0.416 | locus YHR030C, strain SLT2, active compounds read low 0.189 | locus YLR113W, strain HOG1, active compounds read low 0.539
inactive: locus YAR019C, strain CDC15, active compounds read low 0.973 | locus YBL105C, strain PKC1, active compounds read low 0.97 | locus YBR135W, strain CKS1, active compounds read low 0.982 | locus YBR136W, strain MEC1, active compounds read low 0.973 | locus YBR160W, strain CDC28, active compounds read low 0.984 | locus YDL017W, strain CDC7, active compounds read low 0.981 | locus YDL028C, strain MPS1, active compounds read low 0.969 | locus YDL101C, strain DUN1, active compounds read low 0.978 | locus YDL108W, strain KIN28, active compounds read low 0.963 | locus YDL132W, strain cdc53, active compounds read low 0.976 | locus YDL214C, strain PRR2, active compounds read low 0.927 | locus YDR052C, strain DBF4, active compounds read low 0.964 | locus YDR054C, strain cdc34, active compounds read low 0.973 | locus YDR226W, strain ADK1, active compounds read low 0.972 | locus YDR477W, strain SNF1, active compounds read low 0.938 | locus YER123W, strain YCK3, active compounds read low 0.782 | locus YER133W, strain GLC7, active compounds read low 0.94 | locus YFL009W, strain cdc4, active compounds read low 0.982 | locus YFL029C, strain CAK1, active compounds read low 0.971 | locus YFR003C, strain YPI1, active compounds read low 0.979 | locus YFR019W, strain FAB1, active compounds read low 0.901 | locus YFR028C, strain CDC14, active compounds read low 0.98 | locus YGR040W, strain KSS1, active compounds read low 0.94 | locus YGR052W, strain FMP48, active compounds read low 1.03 | locus YHR079C, strain IRE1, active compounds read low 1.05 | locus YHR082C, strain KSP1, active compounds read low 1.04 | locus YHR205W, strain SCH9, active compounds read low 0.964 | locus YIL147C, strain SLN1, active compounds read low 0.96 | locus YJL095W, strain BCK1, active compounds read low 1.02 | locus YJL128C, strain PBS2, active compounds read low 0.906 | locus YJL157C, strain FAR1, active compounds read low 0.922 | locus YJR016C, strain ILV3, active compounds read low 0.97 | locus YJR066W, strain TOR1 (second series), active compounds read low 0.898 | locus YJR066W, strain TOR1, active compounds read low 1.04 | locus YKL048C, strain ELM1, active compounds read low 0.966 | locus YKL067W, strain YNK1, active compounds read low 0.947 | locus YKL101W, strain HSL1, active compounds read low 0.954 | locus YKL193C, strain SDS22, active compounds read low 0.969 | locus YKL203C, strain TOR2, active compounds read low 1.02 | locus YLR133W, strain CKI1, active compounds read low 0.962 | locus YLR403W, strain SFP1, active compounds read low 0.941 | locus YML070W, strain DAK1, active compounds read low 0.904 | locus YMR001C, strain CDC5, active compounds read low 0.976 | locus YMR205C, strain PFK2 (second series), active compounds read low 0.966 | locus YMR277W, strain FCP1, active compounds read low 0.964 | locus YNL006W, strain LST8, active compounds read low 0.983 | locus YNL020C, strain ARK1, active compounds read low 0.959 | locus YNL161W, strain CBK1, active compounds read low 0.971 | locus YNL183C, strain NPR1, active compounds read low 1 | locus YNL207W, strain RIO2, active compounds read low 0.965 | locus YNL222W, strain SSU72, active compounds read low 0.977 | locus YNL307C, strain MCK1 (second series), active compounds read low 0.967 | locus YOL078W, strain AVO1, active compounds read low 0.969 | locus YOL136C, strain PFK27, active compounds read low 0.927 | locus YOR061W, strain CKA2, active compounds read low 0.94 | locus YOR119C, strain RIO1, active compounds read low 0.985 | locus YOR231W, strain MKK1, active compounds read low 1 | locus YOR329C, strain SCD5, active compounds read low 0.977 | locus YPL031C, strain PHO85, active compounds read low 0.949 | locus YPL153C, strain RAD53, active compounds read low 0.916 | locus YPL204W, strain HRR25, active compounds read low 0.921 | locus YPL209C, strain IPL1, active compounds read low 0.984 | locus YPL256C, strain CLN2, active compounds read low 1.01 | locus YPR025C, strain CCL1, active compounds read low 0.985 | locus YPR106W, strain ISR1, active compounds read low 0.982 | locus YPR111W, strain DBF20, active compounds read low 0.989 | strain NNK1, active compounds read low 0.979 | strain TSCII, active compounds read low 0.969

Source: PubChem BioAssay AID1159580 (chemical genetic matrix, 2015)
